Results on 40 compounds are retold here after PubChem BioAssay (NCATS).

Molecules are shown by their SMILES.

A short description of the test: High-throughput drug toxicity screening in the BPDCN cell line Cal-1 (AID 1224825). The following applies: Cal-1 BPDCN cell viability, qHTS; at 45.8 µM (top of the series). The text has this: Blastic plasmacytoid dendritic cell neoplasm (BPDCN) is a rare, aggressive and largely incurable hematologic malignancy originating from plasmacytoid dendritic cells (pDCs). Although an initial response to chemotherapy is common, BPDCN prognosis is extremely poor and most patients relapse with drug-resistant disease leading to a median overall survival of ~1 year after diagnosis. To explore novel potential therapeutic strategies in BPDCN, we performed a high-throughput drug toxicity screening in BPDCN cell liens, using of a library of 1,912 small molecules, enriched for compounds that are either approved or in early stages of development for cancer therapy.
A total of 500 exponentially growing Cal-1 cells were seeded per well in 5 uL of media (RPMI + Glutamine, without phenol red plus10% FBS and 1X Pen/Strep) into 1536-well solid white high base tissue culture treated Greiner One Bio Plates (789173-F), using a multidrop combi dispenser and a small sterile cassette. Compounds and controls totaling 23nL per well (negative control DMSO and positive control 9.2 uM Bortezomib-final) were immediately added to the plates using a 1536 head pin tool from Kalypsys. The plates were then covered with stainless steel gasket lids from Kalypsys and incubated for 48 hours at 37C under 95% relative humidity with 5% CO2. After 48 hours, the plates were removed and allowed to reach room temperature before 3 uL of Cell Titer Glo reagent (Promega) were added using an Aurora Flying Reagent Dispenser Bioraptor. The plates were then spun at 1000 rpms to remove bubbles and incubated for 15 minutes at room temperature before reading on a ViewLux using a luminescent filter with a 10 second exposure. The relative luciferase units were used to calculated percent activity using DMSO as 100% and Bortezomib as 0%.
`O=C1CCC[C@@H]2[C@H]3CCCN4CCC[C@@H](CN12)[C@@H]34`: the viability (% of control) came to 120%.

As for `C[C@@H]1CC[C@H]2[C@@H](C)C(=O)O[C@@H]3O[C@@]4(C)CC[C@H]1[C@]32OO4`, the viability (% of control) came out at 98.1%.

Regarding `CCc1c(C(=O)C(N)=O)c2c(OCC(=O)O)cccc2n1Cc1ccccc1`, the viability (% of control) came to 115%.

Take `CCCN1CCO[C@@H]2c3cc(O)ccc3OC[C@@H]21`: the viability (% of control) was determined as 16.6%.

Consider `CC[C@@]1(O)C(=O)OCc2c1cc1n(c2=O)Cc2cc3ccccc3nc2-1`, for which the viability (% of control) is 3.88%.

For the compound `C[C@]12CC[C@H]3[C@@H](CCC4=CC(=O)CC[C@@]43C)[C@H]1CC[C@H]2OC(=O)CCC1CCCC1`, the viability (% of control) came out at 104%.

For the compound `O=C(NCC1CCOCC1)c1cnc(Nc2ccc(Cl)cc2Cl)nc1C(F)(F)F`, the viability (% of control) was determined as 7.59%.

As for `C=C[C@@H]1CN2CCC1C[C@@H]2[C@@H](O)c1ccnc2ccccc12` (stereo not given in full), the viability (% of control) came to 93.3%.

In the case of `CCCC[N+]1(C)[C@H]2CC(OC(=O)[C@H](CO)c3ccccc3)C[C@H]1[C@H]1O[C@H]12` (stereo not given in full), the viability (% of control) came out at 120%.

With `Cc1ccccc1-n1c(Cn2cnc3c(N)ncnc32)nc2cccc(C)c2c1=O`, the viability (% of control) came out at 9.3%.

As for `CCOC(=O)c1c(C(C#N)=CN)c2ccc(Cl)c(Cl)c2n1C`, the viability (% of control) stood at 94.3%.

As for `O=C(O)CNC(=O)c1c(O)c2ccccc2n(Cc2ccccc2)c1=O`, the viability (% of control) amounted to 132%.

As for `C[C@]12CC[C@H]3[C@@H](CCC4=CC(=O)CC[C@@]43C)[C@H]1CC[C@H]2O`, the viability (% of control) amounted to 101%.

As to `O=c1cccc2n1CC1CNC[C@H]2C1`, the viability (% of control) is 13.3%.

Take `O=c1[nH]c2ccccc2n1C1CCN(Cc2ccc(-c3[nH]c4cc5ncnc5cc4nc3-c3ccccc3)cc2)CC1`: the viability (% of control) was 3.61%.

Take `COc1cc([C@@H]2c3cc4c(cc3[C@@H](O)C3COC(=O)C32)OCO4)cc(OC)c1O` (stereo not given in full): the viability (% of control) came to 5.19%.

For the compound `CC(=Cc1csc(C)n1)[C@@H]1C[C@H]2O[C@]2(C)CCC[C@H](C)[C@@H](O)[C@@H](C)C(=O)C(C)(C)[C@@H](O)CC(=O)O1`, the viability (% of control) came to 17%.

As to `CCNC(=O)CC1N=C(c2ccc(Cl)cc2)c2cc(OC)ccc2-n2c(C)nnc21` (stereo not given), the viability (% of control) stood at 11.7%.

Consider `O=C(Nc1ccncc1)C(=O)c1cn(Cc2ccc(Cl)cc2)c2ccccc12`, for which the viability (% of control) was 16.2%.

On to `CSCC[C@@H](NC(=O)[C@@H](Cc1ccccc1)NC(=O)CNC(=O)CNC(=O)[C@@H](N)Cc1ccc(O)cc1)C(=O)O`, for which the viability (% of control) came to 134%.

In the case of `CC(C)(C)c1cc(C=C(C#N)C#N)cc(Br)c1O`, the viability (% of control) is 11%.

As to `COc1ccc2c(c1)[C@]13CCCCC1C(C2)N(C)CC3` (stereo not given in full), the viability (% of control) was determined as 93.4%.

Take `CC=C(C)C(=O)O[C@H]1C(C)=C2[C@@H]3OC(=O)[C@@](C)(O)[C@@]3(O)[C@@H](OC(=O)CCC)C[C@](C)(OC(C)=O)[C@@H]2[C@@H]1OC(=O)CCCCCCC`: the viability (% of control) came to 2.54%.

On to `CCOC(=O)c1cncn1[C@H](C)c1ccccc1`, for which the viability (% of control) came out at 105%.

In the case of `O=c1[nH]c2ccc(Cl)cc2c(N[C@@H]2CN3CCC2CC3)c1-c1nc2ccccc2[nH]1`, the viability (% of control) amounted to 2.3%.

For the compound `CC[C@H]1C=CC=CC[C@@H](C)[C@H](O)[C@@](C)(O)C(=O)[C@@H](C)[C@H](O)[C@@H](C)C(=O)[C@@H](C)[C@H](O)[C@@H](C)C=CC(=O)O[C@@H]2[C@@H](C)[C@H](CC1)O[C@]1(CC[C@H](C)[C@H](C[C@@H](C)O)O1)[C@H]2C`, the viability (% of control) was 6.39%.

Regarding `CC(=CCCC1=CCC(C2=CC(=O)OC2O)OC1O)CCC1=C(C)CCCC1(C)C` (stereo not given), the viability (% of control) turned out to be 103%.

For the compound `C=C1C[C@H]2[C@H]3CCC(=O)[C@@]3(C)CC[C@@H]2[C@@]2(C)C=CC(=O)C=C12`, the viability (% of control) was 32.6%.

Regarding `COC(=O)[C@@H](N)CCCN=C(N)N[N+](=O)[O-]`, the viability (% of control) was determined as 132%.

As to `CC(=O)Nc1ccc(OC[C@](C)(O)C(=O)Nc2ccc([N+](=O)[O-])c(C(F)(F)F)c2)cc1`, the viability (% of control) was 106%.

Consider `CC1(N2CCC(n3c([C@@H]4CCCNC4)nc4ccccc43)CC2)CCCCCCC1`, for which the viability (% of control) came to 5.69%.

Take `COC1=CC(C)=C[C@@H](C)[C@@H](O)[C@@H](C)CC(C)=CC=C[C@H](OC)[C@H]([C@@H](C)[C@@H](O)[C@H](C)[C@@]2(O)C[C@@H](O)[C@H](C)[C@@H](C(C)C)O2)OC1=O`: the viability (% of control) worked out at 18.4%.

`Cc1[nH]nc2ccc(-c3cncc(OC[C@@H](N)Cc4c[nH]c5ccccc45)c3)cc12`: the viability (% of control) is 1.66%.

For `COc1ccc2c(c[n+](C)c3c4cc5c(cc4ccc23)OCO5)c1OC`, the viability (% of control) was found to be 3.4%.

On to `COc1ccc(N(C(=O)Oc2c(C)cccc2C)c2ccnc(Nc3ccc(N4CCN(C)CC4)cc3)n2)c(OC)c1`, for which the viability (% of control) was found to be 13.7%.

With `C=C[C@@H]1CN2CCC1C[C@H]2[C@H](O)c1ccnc2ccccc12` (stereo not given in full), the viability (% of control) is 47.1%.

As for `Cc1c(C(=O)Nc2cccc(C(F)(F)F)c2)cc(-c2ccccc2)n1CCCN1CCOCC1`, the viability (% of control) was found to be 37.9%.

`CC=C(C)C(=O)N[C@@H](c1ccccc1)[C@@H](O)C(=O)O[C@H]1C[C@@]2(O)[C@@H](OC(=O)c3ccccc3)[C@@H]3[C@]4(OC(C)=O)CO[C@@H]4C[C@H](O)[C@@]3(C)C(=O)[C@H](OC(C)=O)C(=C1C)C2(C)C`: the viability (% of control) was found to be 19.1%.

As for `O=C(Oc1ccc([N+](=O)[O-])cc1)N1CCC(C(O)(c2ccc3c(c2)OCO3)c2ccc3c(c2)OCO3)CC1`, the viability (% of control) turned out to be 64.3%.

For the compound `CC(=O)OCC1=C(C(=O)O)N2C(=O)[C@@H](N)[C@@H]2SC1`, the viability (% of control) was 15.5%.
